High-throughput results from PubChem.
Pin1 inhibitor: blocks the human prolyl isomerase Pin1; 0.009% of 390,000 active; AID 504891; Q13526; Pin1 FP peptide displacement, HiFluor488, 10 min; Potency, µM (titrated, usually from 115 µM), inactives show at the top dose activity, negative = inhibition, most hits filed as inhibitors; active means well fitted inhibition curve with a large enough effect in the polarisation, with a control signal flat, not every such curve was filed as active; inconclusive means small, poorly fitted or top-dose-only effect, or effect the other way, or a change in a side signal; inactive means no such curve, though single readings can be large or run the other way; the % refers to the polarisation; further: potency means the concentration at half of the fitted maximal effect
Target sequence (Q13526 whole entry, looked up): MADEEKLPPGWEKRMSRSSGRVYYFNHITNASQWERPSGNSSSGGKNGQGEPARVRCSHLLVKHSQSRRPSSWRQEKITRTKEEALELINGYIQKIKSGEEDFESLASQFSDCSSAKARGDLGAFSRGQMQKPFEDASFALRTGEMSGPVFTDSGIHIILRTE
KAT2A inh: blocks human GCN5L2 histone acetyltransferase. AID 504327. Potency, µM (doses to about 58.9 µM), without a hit: at the highest dose activity change, negative = inhibition, most hits filed as inhibitors. GCN5L2 HAT assay, ThioGlo1 CoA-SH fluorescence. 0.21% of 390,000 active. Q92830; further: potency means the concentration at half of the fitted maximal effect
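ThioGlo1-coupled HAT assay: 20nM GCN5L2, 70uM acetyl-CoA, 75uM H3(1-25) peptide, pH 7.5. Fluorescence read at 340/540nm at start and after 20 min at room temperature.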
Tb PGK inh: T. brucei PGK inhibition | P07378 | PGK/GAPDH coupled, Kinase-Glo luminescence, 60 min | Potency, µM (series often up to 57.5 µM), for inactives: at the top dose activity change, negative = inhibition, most hits filed as inhibitors | 0.043% of 380,000 active | AID 602233; further: potency means the concentration at half of the fitted maximal effect; nearly all actives have a fitted effect of over 60% in size
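Luminescent ATP detection (Kinase-Glo Plus) follows a 60-minute room-temperature incubation, with wells lacking PGK as controls. Buffer: 100 mM TEA (pH 7.6), 5 mM MgCl2, 0.01% Tween-20. Coupling enzyme GAPDH (100 nM final) supplies unstable 1,3-BPG in-well.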
KCNH2 3.1 block: blocks the human KCNH2 3.1 channel isoform. U2OS KCNH2 3.1, thallium flux FluxOr; stronger effect = lower value. activity change, % (tested at about 1.8 µM). 0.95% of 340,000 active. AID 720553;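 active means maximum activity change below -70%; inconclusive means maximum activity change from -70% to -50%; inactive means maximum activity change above -50%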;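 further: thallium influx rate constant from kinetic fluorescence after stimulation buffer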
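Steps: virus added to U2OS suspension (4 h, RT, dark); medium with 10% FBS added, cells plated, 37 C overnight; FluxOr/Red40 loading buffer 45 min RT; stimulation buffer, 2 min kinetic read; rate constant normalized.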
RGS4 inh: inhibitors of human regulator of G protein signaling 4 | Transcreener GDP fluorescence polarization, RGS4-accelerated GTP hydrolysis | P49798 | Potency, µM (series often up to 114 µM), inactives show top-dose activity change, negative = inhibition, actives largely listed as inhibitors | 0.039% of 390,000 active; further: potency means the concentration at half of the fitted maximal effect; nearly all actives have a fitted effect of over 75% in size
Target sequence (P49798 whole entry, looked up): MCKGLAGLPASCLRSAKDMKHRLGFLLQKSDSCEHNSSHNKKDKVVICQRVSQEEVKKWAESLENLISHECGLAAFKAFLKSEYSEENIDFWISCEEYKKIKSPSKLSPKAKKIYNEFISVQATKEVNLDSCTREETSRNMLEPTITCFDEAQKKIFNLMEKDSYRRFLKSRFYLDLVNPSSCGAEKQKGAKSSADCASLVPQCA
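MLSMR compounds (23 nl, pin-transferred) preincubated 10 min at room temperature with a 500nM (2x) first reagent, then RGS4 at 900nM (2x) plus Transcreener GDP mix added; fluorescence polarization (620/688 nm) read before and after 90 min at 30 °C.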
hERG WT inh: blocks the wildtype human KCNH2 potassium channel. Q12809. U2OS, BacMam KCNH2, thallium flux FluxOr; stronger effect = lower value. activity change, % at 1.84 µM. 0.37% of 340,000 active;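 active means maximum activity change below -70%; inconclusive means maximum activity change between -70% and -50%; inactive means maximum activity change above -50%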
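U2OS cells transduced with wild-type KCNH2 virus are loaded with FluxOr dye for 45 min, and thallium flux is measured in kinetic reads before and after stimulation buffer. Rate constants are normalized to DMSO controls.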
The depositor's hits bear a star; i = inactive; u = inconclusive; x = not tested or not shown; [ ] = remark or other dose. Sampled rows, rich in hits. Any-hit rate of the full collection: about 1.2%. Unless noted, the call rests on the fitted dose curve; in most records, active means well fitted curve in the direction sought with a large enough effect; inconclusive means small, poorly fitted or top-dose-only effect, or another doubt; inactive means no such curve, though single readings can be large; an effect the other way counts as inactive or inconclusive. On the % scale 0 is the no-effect control and ±100 the full control effect.

SMILES | Pin1 inhibitor | KAT2A inh | Tb PGK inh | KCNH2 3.1 block | RGS4 inh | hERG WT inh
Cc1ccc2[nH]c(=O)c(CN(CCCO)Cc3nnnn3Cc3ccccc3)cc2c1 | 10% | x | x | x | -45% | x
O=C(CCCn1c(=O)[nH]c2ccccc2c1=O)NCCSCc1ccccc1 | 1% | 1% | -10% | 0 | -19% | 7
COc1cccc(C2c3c(ncn(-c4ccccc4Cl)c3=N)Oc3ccc4ccccc4c32)c1 (configuration not stated) | 59% | x | x | x | x | x
Cc1ccc(OCC(=O)N2CCN(c3nnc(-c4ccccc4)c4ccccc34)CC2)cc1 | 5% | -6% | 0% | -70* | 11% | -16
COc1ccc(C)cc1-n1nnnc1SCC(=O)c1ccc2c(c1)OCCO2 | 77% | -7% | i | -8 | -6% | -1
Cc1ccc(-n2cccn2)c(CN2CCC(CO)(CCc3ccccc3)CC2)c1 | 2% | -1% | i | -96* | -15% | -35
Cc1ccc(C2=NC(c3ccc(F)cc3)=Nc3ccc(C)cc3N2)cc1 | -7% | 0% | x | x | 0% | x
COc1ccc(Nc2nc(NCc3ccco3)nc(N/N=C/c3ccc(O)cc3)n2)cc1 | 10% | -21% | -1% | -90* | -29% | -30
Clc1ccc(Nc2nc3cccnc3s2)cc1 | 0% | -7% | -3% | 7 | 3% | -9
COc1cc(CNCCc2ccc(S(N)(=O)=O)cc2)ccc1OCc1ccc(Cl)cc1 | 3% | -5% | -3% | -109* | -4% | -31
O=S(=O)(c1ccccc1)N1CCNc2ccccc21 | -10% | x | 3% | -122* | 20% | 0
Nc1cc(N)c2c(c1)C(=O)c1ccccc1-2 | u | x | -13% | -198* | -7% | -131*
COC(=O)c1[nH]c2ccc(Br)cc2c1NC(=O)C(C)N1CCN(C2CCCCC2)CC1 (configuration not stated) | 3% | -2% | -1% | -70* | -1% | -72*
COc1ccc2[nH]cc(CCO)c2c1 | x | -6% | x | x | x | x
O=C(CCc1c[nH]c2ccccc12)OCC(=O)N1CCN(S(=O)(=O)c2ccccc2)CC1 | -2% | -2% | -8% | -17 | -1% | -101*
COc1ccc(N2CCN(C(c3ccccc3)c3nnc(-c4ccccc4Cl)o3)CC2)cc1 (configuration not stated) | 1% | -8% | 0% | x | -14% | x
CCOC(=O)C1(CCOc2ccccc2)CCN(Cc2ccc(OCC)c(CO)c2)CC1 | -14% | x | 8% | -108* | -7% | -87*
O=C(Nc1cccc(-c2ccccc2)c1)N1CCN(C(=O)Nc2cccc(-c3ccccc3)c2)CC1 | 8% | 35µM* | 4% | -14 | 9% | 0
CCOc1ccccc1CN1CCCC(C(=O)c2ccc(OC)c(OC)c2)C1 (configuration not stated) | -5% | -1% | i | 0 | 18% | 13
COc1cc(OC)cc(C(=O)NCC(=O)Nc2ccc(C)c(Cl)c2)c1 | 0% | -1% | -7% | 9 | -5% | -1
CCc1ccccc1NC(=O)NC(CC)Cn1nnc2ccccc2c1=O (configuration not stated) | -4% | -4% | -6% | x | -8% | x
Cc1ccc(Sc2ccc(N3CCC(C(=O)Nc4ccc(C)c(F)c4)CC3)nn2)cc1 | -3% | 0% | -6% | x | 23% | x
CCCCCCCCCCCC1=C(O)C(=O)C=C(O)C1=O | 28µM* | x | -7% | -2 | -30% | 5
CCOc1ccc(CN2CCCC(CO)(Cc3ccc(F)cc3)C2)cc1 (configuration not stated) | -4% | -7% | i | -97* | -23% | -33
COc1ccc(/C=C/C(=O)N2CCCc3ccccc32)c(OC)c1 | -6% | -13% | -6% | 8 | 8% | -79*
SMILES | Pin1 inhibitor | KAT2A inh | Tb PGK inh | KCNH2 3.1 block | RGS4 inh | hERG WT inh
COc1c(OC(C)=O)ccc(/C=C/c2ccc3ccccc3n2)c1[N+](=O)[O-] | 1% | -6% | -1% | -77* | -22% | -3
Cc1cc(N2CCOCC2)nc2ccc(NC(=O)C3CCC(C)CC3)cc12 (configuration not stated) | -3% | 1% | i | -107* | -42% | -14
CCN(C(=O)CCS(=O)(=O)c1cc2[nH]c(=O)c(=O)[nH]c2cc1C)c1ccccc1 | 11% | -10% | -1% | x | 10% | x
Nc1c(S(=O)(=O)O)cc(Nc2ccc(Nc3nc(Cl)nc(Nc4ccc(S(=O)(=O)O)cc4)n3)c(S(=O)(=O)O)c2)c2c1C(=O)c1ccccc1C2=O | x | 20µM* | x | x | 19µM* | x
CCN(C(=O)CSc1nc2ccccc2n1Cc1cc(C)ccc1C)c1ccccc1 | 3% | -5% | 0% | x | 1% | x
Cc1ccc(SC[C@H](Cc2ccccc2)N2CCN(C)CCC2=O)cc1 | -8% | -4% | -2% | u | 7% | 7
CCOC(=O)CSc1n[nH]c(=S)s1 | -2% | 25µM* | 9% | -5 | -32% | 9
CCOCCCN(C)C1CCN(C(=O)c2oc3ccccc3c2NC(=O)Cc2ccc(F)cc2)CC1 | 2% | -5% | 5% | -83* | 33%[11.4 µM] | -107*
Cc1cc(C)n(-c2ccc(Cl)c(Cl)c2)n1 | 3% | -6% | 2% | x | 1% | 4
CO/N=C/c1ccc(N2CCN(C(=O)c3ccc(C)cc3)CC2)c([N+](=O)[O-])c1 | 0% | u | -7% | -98* | 5% | -10
Cc1ccc(C(=O)N2CCN(c3ccc(NC(=S)NC(=O)c4cccs4)cc3)CC2)cc1 | -1% | -6% | -6% | -1 | -6% | -33
Cc1cccc(NS(=O)(=O)c2ccc3c(c2)CCN3C(=O)C2CC2)c1C | -1% | -4% | 0% | x | -3% | x
Nc1c(S(=O)(=O)O)cc(Nc2cccc3ccccc23)c2c1C(=O)c1ccccc1C2=O | x | 13µM* | x | x | x | x
O=C(NC1c2ccccc2Oc2ccccc21)c1ccc([N+](=O)[O-])cc1 | -1% | x | 8% | -100* | 6% | u
